28 molecules from PubChem BioAssay (NCATS) can be followed below.

The assay has as its target Calcium and integrin-binding protein 1 (Homo sapiens) (UniProt Q99828). Kind of assay: Primary qHTS for Identification of Calcium Integrin Binding Protein 1 (CIB1) Competitor (AID 1508620).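 Also: GST tagged CIB1 binding a fluorescein labelled alphaIIb integrin peptide tracer; top concentration of the series differs between compounds.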 The following applies: CIB1-GST / FITC-alphaIIb peptide fluorescence polarization; series mostly up to 57.7 µM. In outline: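 Fluorescence polarization competition: CIB1-GST (1 uM final) preincubated with compound 15 min at room temperature, then FITC-labeled alphaIIb peptide (100 nM final) added for another 15 min. Polarization read at Ex 480/Em 540.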

Inconclusive results are not listed. A call without a number means that no potency is given here. Values without a mark were called inactive. Activity calls are given as the source filed them. Calls follow the shape of the dose curve; as a rule, active = well fitted inhibition curve with a large enough effect; inconclusive = small, poorly fitted or top-dose-only effect; inactive = flat fitted curve, though single readings scatter. Where a SMILES comes first, the peptide text is derived from it.

Sequence of Calcium and integrin-binding protein 1 (Homo sapiens) (Q99828 whole entry, looked up): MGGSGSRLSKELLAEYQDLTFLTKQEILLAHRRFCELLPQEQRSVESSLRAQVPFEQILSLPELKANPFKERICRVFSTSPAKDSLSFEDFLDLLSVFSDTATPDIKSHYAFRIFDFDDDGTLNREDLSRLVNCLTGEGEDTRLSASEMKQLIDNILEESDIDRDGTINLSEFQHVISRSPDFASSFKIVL

In the case of `COC(=O)[C@@]1(C)CC[C@]2(C(=O)O[C@@H]3O[C@H](CO)[C@@H](O)[C@H](O)[C@H]3O)CC[C@]3(C)C(=CCC4[C@@]5(C)CC[C@H](O[C@@H]6O[C@H](C(=O)O)[C@@H](O)[C@H](O)[C@H]6O)C(C)(C)C5CC[C@]43C)[C@@H]2C1` (stereo partly drawn), the Potency entry was “inactive”.
On the same count and under the same terms, for `CC1(CCC(=O)O)C(=O)C=CC23CC4CC(OC4(C)C2O)C13` (stereo not drawn) the value was “inactive”; for `CCn1cc(C2=NOC(C(=O)Nc3c(C)n(C)n(-c4ccccc4)c3=O)C2)c(C)n1` (stereo not drawn), “inactive”.
As for `CC12CCC3C(C)(C)C(O)CCC3(C)C1Cc1c(oc(C(=O)O)cc1=O)O2` (stereo not drawn), the Potency entry was “inactive”.
On the same count and under the same terms, for `C/C=C(\C)C(=O)O[C@H]1[C@H](O)[C@]2(COC(C)=O)[C@H](O)C[C@]3(C)C(=CCC4[C@@]5(C)CC[C@H](O[C@@H]6O[C@H](C(=O)O)[C@@H](O[C@@H]7O[C@H](CO)[C@@H](O)[C@H](O)[C@H]7O)[C@H](O)[C@H]6O[C@@H]6O[C@H](CO)[C@@H](O)[C@H](O)[C@H]6O)[C@](C)(CO)C5CC[C@]43C)[C@@H]2CC1(C)C` (stereo partly drawn) the value was “inactive”; for `N[C@H]1C[C@H]1c1ccc(-c2cccc(O)c2)cc1`, “inactive”.
In the case of `C=Cc1cc(O)cc2nc(-c3ccc(O)c(F)c3)oc12`, the Potency entry was “inactive”.
For the molecule `C=CC(C)(O)CC/C=C(\C)C(=O)OCC1OC(OC2CCC3(C)C(CCC4(C)C3CC=C3C5CC(C)(C)C(O)CC5(C(=O)O)CCC34C)C2(C)C)C(O)C(OC2OC(CO)C(O)C(OC3OC(CO)C(O)C(OC4OC(COC5OC(CO)C(O)C(O)C5O)C(O)C(O)C4O)C3O)C2O)C1O` (stereo not drawn), the activity change, negative = inhibition is 0.919% [at 12.4 µM].
In the case of `O=C(O)Cc1nn(Cc2nc3cc(C(F)(F)F)ccc3s2)c(=O)c2nccnc12`, the Potency result is “inactive”.
In the case of `CC1NC(=O)CNC(=O)C(C(C)C)NC(=O)C2CCCN2C(=O)C(C(C)C)NC(=O)C(Cc2c[nH]c3ccccc23)NC1=O` (stereo not drawn) (cyclo(GAWVPV); configuration not given here), the Potency entry was “inactive”.
Same read-out and setting: for `C=CC(C)(CC/C=C(\C)CC/C=C(\C)CC(O)/C=C(\C)C(=O)O)O[C@@H]1O[C@H](CO)[C@@H](O)[C@H](O)[C@H]1O[C@@H]1O[C@H](CO)[C@@H](O)[C@H](O)[C@H]1O` (stereo partly drawn) the value was “inactive”.
On to `CC(C)NC[C@H](O)COc1ccc(CCOCC2CC2)cc1`, for which the Potency result is “inactive”.
The same measure, in the same setting: with `Oc1ccc([C@H]2COc3cc(O)ccc3C2)cc1` the entry was “inactive”; with `C=C1CC23CCC4[C@@](C)(CCC[C@@]4(C)C(=O)O)C2CCC1C3` (stereo partly drawn), “inactive”.
With `COc1cc([C@H]2OC[C@]3(OC(C)=O)[C@@H](c4ccc(O[C@@H]5O[C@H](CO)[C@@H](O)[C@H](O)[C@H]5O)c(OC)c4)OC[C@H]23)ccc1O`, the Potency result was “inactive”.
Still for that read-out and setting: with `O=C1NC(Cc2ccc(O)cc2)C(=O)N2CCCC12` (stereo not drawn) the entry was “inactive”; with `C=CC(C)(C)O[C@@H]1O[C@H](CO[C@@H]2OC[C@](O)(CO)[C@H]2O)[C@@H](O)[C@H](O)[C@H]1O`, “inactive”; with `O=C(COc1ccc(Cl)cc1)NC1CCC(NC(=O)COc2ccc(Cl)cc2)CC1` (stereo not drawn), “inactive”.
Consider `CC1(C)CCCC2(C)C(CO)C3CCC2C31` (stereo not drawn), for which the Potency entry is “inactive”.
Take `C/C=C/C=C/C=C/C(=O)O[C@@H]1C=C(CO)C(O)(C(=O)O)[C@@]2(C)CCCC(C)(C)[C@H]12` (stereo partly drawn): the Potency entry was “inactive”.
On the same count and under the same terms, with `COc1cc([C@@H]2Oc3c(OC)cc(CCCO)cc3[C@@H]2CO[C@@H]2O[C@H](CO)[C@@H](O)[C@H](O)[C@H]2O)ccc1O` the entry was “inactive”; with `O=C(/C=C/c1ccc(O)c(O)c1)OCc1ccccc1O[C@@H]1O[C@H](CO)[C@@H](O)[C@H](O)[C@H]1O`, “inactive”; with `CC(=O)O[C@@H]1[C@@H](OC(=O)/C=C/c2ccccc2)[C@H](C)O[C@@H](O[C@H]2[C@@H]3C=CO[C@@H](O[C@@H]4O[C@H](CO)[C@@H](O)[C@H](O)[C@H]4O)[C@@H]3[C@@]3(CO)O[C@@H]23)[C@@H]1OC(C)=O`, “inactive”.
On the same count and under the same terms, for `CC(=O)[C@@H]1CC[C@]2(C(=O)O)CC[C@]3(C)C(CCC4[C@@]5(C)CC[C@H](O)C(C)(C)C5CC[C@]43C)C12` (stereo partly drawn) the value was “inactive”; for `CC(=O)O[C@H]1[C@H](Oc2ccccc2COC(=O)C2(O)C=CCCC2=O)O[C@H](CO)[C@@H](O)[C@@H]1O` (stereo partly drawn), “inactive”; for `CNC(=O)Nc1ccc(OC)c(NC(=O)NC(=O)c2cc(F)c(F)cc2Cl)c1`, “inactive”.
In the case of `c1nc(NC2CCCCCC2)c2cc(CNC[C@H]3CCCO3)sc2n1`, the Potency entry is “inactive”.
With `COc1c(C(CC(C)C)OC(C)=O)ccc(Oc2c(O)cc(C)cc2/C=C/C(C)=O)c1C(=O)O` (stereo not drawn), the Potency entry was “inactive”.
